The target in the assay is T1, Methionyl-tRNA synthetase, putative (Leishmania donovani (strain BPK282A1)) (UniProt E9BF75).
T1 sequence (whole entry): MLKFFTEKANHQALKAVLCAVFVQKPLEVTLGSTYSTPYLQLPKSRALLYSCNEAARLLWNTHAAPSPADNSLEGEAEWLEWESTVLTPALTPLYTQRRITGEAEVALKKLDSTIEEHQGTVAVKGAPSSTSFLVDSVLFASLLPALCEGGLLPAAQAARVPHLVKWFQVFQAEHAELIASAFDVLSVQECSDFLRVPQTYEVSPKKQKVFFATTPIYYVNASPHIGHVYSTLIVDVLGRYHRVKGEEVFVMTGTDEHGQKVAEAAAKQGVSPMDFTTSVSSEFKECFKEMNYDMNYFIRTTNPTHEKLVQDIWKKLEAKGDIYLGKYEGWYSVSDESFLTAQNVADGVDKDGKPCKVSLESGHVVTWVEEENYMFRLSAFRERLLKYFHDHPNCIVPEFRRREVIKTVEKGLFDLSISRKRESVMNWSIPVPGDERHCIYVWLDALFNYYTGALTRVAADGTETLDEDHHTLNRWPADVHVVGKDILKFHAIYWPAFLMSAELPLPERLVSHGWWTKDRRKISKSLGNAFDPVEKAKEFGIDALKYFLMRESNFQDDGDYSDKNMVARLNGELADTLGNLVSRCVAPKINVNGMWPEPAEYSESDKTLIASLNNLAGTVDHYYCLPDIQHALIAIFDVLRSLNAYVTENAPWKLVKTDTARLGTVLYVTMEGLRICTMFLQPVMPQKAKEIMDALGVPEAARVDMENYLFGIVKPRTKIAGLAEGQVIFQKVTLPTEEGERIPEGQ
Description: Leishmania donovani Methionine tRNA synthetase (LdMetRS):v7. Dose response assay. The format is functional. More on the design: conc 80 nM, time 150 minutes.

As to `Cc1nc(NCCCO)c2c(-c3cccs3)csc2n1`, the PXC50 is less than 4 (MAX_EFFECT 5.852417303) and less than 4 (MAX_EFFECT 7.808564232).

As to `CCCNc1nc(-c2ccc(C)cc2)cc(C(F)(F)F)n1`, the PXC50 by setting is: (MAX_EFFECT 6.21761658) less than 4; (MAX_EFFECT 10.10638298) less than 4.

As for `Cc1nc(NCc2cccnc2)c2c3c(sc2n1)CCC3`, the PXC50 reads like this: (MAX_EFFECT 6.361323155) less than 4; (MAX_EFFECT 13.85390428) less than 4.

Take `Nc1cc(C(=O)O)c(Cl)cc1Cl`: the PXC50 is, setting by setting: (MAX_EFFECT 6.695464363) less than 3; (MAX_EFFECT 9.69581749) less than 3.

Consider `CC(C)C[C@H](N)COc1ccc(Cl)cc1-c1ccno1`, for which the PXC50 is, setting by setting: (MAX_EFFECT 6.832298137) less than 4; (MAX_EFFECT 8.742004264) less than 4.

Turning to `Nc1noc2ccc(-c3cnc4ccc(NCc5ccccn5)nn34)cc12`, the PXC50 (MAX_EFFECT 7.291666667) was less than 4 and the PXC50 (MAX_EFFECT 11.84210526) was less than 4.

`CCc1nc(N2CCN(CC)CC2)c2cc(CC)sc2n1`: the PXC50 by setting is: (MAX_EFFECT 7.407407407) less than 4; (MAX_EFFECT 9.066666667) less than 4.

In the case of `Cc1nc(N[C@@H](C)C(=O)O)c2c3c(sc2n1)CCCC3`, the PXC50 is, setting by setting: (MAX_EFFECT 7.446808511) less than 4; (MAX_EFFECT 9.32642487) less than 4.

On to `CC(C)C[C@H]1COc2ccccc2C(c2ccccc2)=N1`, for which the PXC50 is, setting by setting: (MAX_EFFECT 7.8891258) less than 4; (MAX_EFFECT 10.97308489) less than 4.

Consider `Cc1nc(NC(C(=O)O)C(C)C)c2c(C)c(C)sc2n1` (stereo not given), for which the PXC50 is, setting by setting: (MAX_EFFECT 8.0) less than 4; (MAX_EFFECT 9.523809524) less than 4.

`Cc1sc2nc(-c3cccs3)nc(NCCN3CCOCC3)c2c1C`: the PXC50 by setting is: (MAX_EFFECT 8.542713568) less than 4; (MAX_EFFECT 8.5995086) less than 4.

Regarding `Cc1sc2nc(CN3CCOCC3)nc(NC3CC3)c2c1C`, the PXC50 reads like this: (MAX_EFFECT 8.673469388) less than 4; (MAX_EFFECT 8.838383838) less than 4.

Turning to `CO[C@H]1[C@@H]2CC[C@H]1CN(c1nc(C)nc3sccc13)C2`, the PXC50 was less than 4 (MAX_EFFECT 8.838383838) and less than 4 (MAX_EFFECT 9.693877551).

On to `N[C@H](COc1cccc(F)c1Oc1ccc(Cl)cc1)C1CCOCC1`, for which the PXC50 by setting is: (MAX_EFFECT 9.316770186) less than 4; (MAX_EFFECT 10.44776119) less than 4.

On to `CC(C)C[C@H](N)COc1ccccc1-c1ccno1`, for which the PXC50 runs as follows: (MAX_EFFECT 9.594882729) less than 4; (MAX_EFFECT 10.97308489) less than 4.

The compound `CN1CCN(c2ccc3ccc(C(=O)N4CCCO4)cn23)CC1` yielded a PXC50 (MAX_EFFECT 9.85915493) of less than 4 and a PXC50 (MAX_EFFECT 16.48148148) of less than 4.

For `COc1ccccc1C1(CNc2nnc(C)c(C)c2C#N)CCOCC1`, the PXC50 was less than 4 (MAX_EFFECT 9.85915493) and less than 4 (MAX_EFFECT 18.33333333).

As to `OB1OCc2ccccc21`, the PXC50 (MAX_EFFECT 10.0456621) is less than 4 and the PXC50 (MAX_EFFECT -0.566037736) is less than 4.

`Cc1sc2nc(CN3CCOCC3)nc(NS(C)(=O)=O)c2c1C`: the PXC50 is less than 4 (MAX_EFFECT 10.38251366) and less than 4 (MAX_EFFECT 12.29946524).

For the compound `Fc1ccc(CN2CCC(F)(F)C3(CCN(c4cnccn4)C3)C2)cc1` (stereo not given), the PXC50 runs as follows: (MAX_EFFECT 10.88435374) less than 4; (MAX_EFFECT 11.21495327) less than 4.

Turning to `Cc1cc2c(N3CCN(CCO)CC3)nc(-c3cccnc3)nc2s1`, the PXC50 is less than 4 (MAX_EFFECT 11.05527638) and less than 4 (MAX_EFFECT 12.53071253).

Turning to `CCNc1cc(-c2ccccn2)nc(Nc2ccc(F)cc2)n1`, the PXC50 by setting is: (MAX_EFFECT 11.72707889) less than 4; (MAX_EFFECT 12.21532091) less than 4.

For `CN1CCN(c2ccc3ccc(C(=O)N4CCCCO4)cn23)CC1`, the PXC50 by setting is: (MAX_EFFECT 12.20657277) less than 4; (MAX_EFFECT 19.44444444) less than 4.

With `COCCNc1nc(CN2CCCC2)nc2sc3c(c12)CCCC3`, the PXC50 was less than 4 (MAX_EFFECT 13.54166667) and less than 4 (MAX_EFFECT 14.03508772).

For the compound `Cc1nc(N2CCN(c3cnccn3)CC2)c2c3c(sc2n1)CCCC3`, the PXC50 by setting is: (MAX_EFFECT 22.45989305) less than 4; (MAX_EFFECT 25.13661202) less than 4.

With `CC(C)C[C@H](N)COc1ccc(-c2ccccc2)c(F)c1`, the PXC50 (MAX_EFFECT 23.6673774) is less than 4 and the PXC50 (MAX_EFFECT 25.46583851) is less than 4.

As for `Nc1nc(CSc2ncccn2)nc2sc3c(c12)CCCC3`, the PXC50 was less than 4 (MAX_EFFECT 24.53333333) and less than 4 (MAX_EFFECT 26.98412698).

Turning to `CC(C)C[C@H](N)COc1ccc(OCc2ccccc2)c(F)c1`, the PXC50 is less than 4 (MAX_EFFECT 25.05175983) and less than 4 (MAX_EFFECT 28.78464819).

As for `CCC(CO)Nc1nc(CSc2ccccc2)nc2sc3c(c12)CCC3` (stereo not given), the PXC50 (MAX_EFFECT 27.86885246) is less than 4 and the PXC50 (MAX_EFFECT 29.94652406) is less than 4.

As to `Cc1nccn1CCCn1cncc1-c1ccc2c(c1)CC(C)N2C` (stereo not given), the PXC50 is, setting by setting: (MAX_EFFECT 28.57142857) less than 4; (MAX_EFFECT 43.36448598) less than 4.
